# Screening data (PubChem)
# TIM10 inh: inhibits growth of TIM10 yeast strain. S. cerevisiae TIM10 strain growth, BacTiter-Glo luminescence, 24 h. inhibition, % at 10 µM. 1.4% of 330,000 active;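 active = inhibition of 40% or more at the single tested concentration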;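 also: wild-type TIM10 isogenic control strain grown at permissive 25 °C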
# tim23-1 inh: inhibits growth of tim23-1 mutant yeast; S. cerevisiae tim23-1 growth, BacTiter-Glo luminescence, 24 h; inhibition, % at 20 µM; 1.3% of 330,000 active; AID 463212;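 active = growth inhibition of the mutant yeast at or above 50%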;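 also: temperature-sensitive mutant grown at 25 °C; plate controls were DMSO-treated mutant yeast for no effect and medium wells lacking yeast for full effect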
# tim10-1 inh: inhibits growth of tim10-1 mutant yeast | 2.2% of 330,000 active | S. cerevisiae tim10-1 ts strain growth, BacTiter-Glo, 24 h | inhibition, % at 20 µM;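 active = inhibition of at least 40%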;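 also: mutant grown at 25 °C; 0% = DMSO wells with yeast and 100% = wells holding no yeast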
# NALP1 yeast inh: NALP1 inhibition | S. cerevisiae NALP1/ASC/caspase-1 growth, X-gal OD620, 72 h | inhibition, % at 10 µM | 0.61% of 280,000 active; in the data active = inhibition mostly above about 24%, no sharp cut-off; inactive = mostly below about 32%
# NLRP3 yeast inh: blocks the NALP3 inflammasome reconstituted in yeast; Yeast reconstituted NLRP3/ASC/caspase-1, beta-gal luminescence, 24 h; inhibition, % at 10 µM; 0.39% of 330,000 active; AID 2825;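 active = inhibition of 50% or more; inactive = inhibition below 50%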;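 also: plate controls were induced DMSO wells for no effect and uninduced yeast grown without galactose for full effect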
# tim10-1 conf: tim10-1 yeast growth inhibition, confirmed. S. cerevisiae tim10-1 ts strain growth, BacTiter-Glo, 24 h. 56% of 7,400 active. inhibition, % at 20 µM. AID 463213. shares compounds with tim10-1 inh;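 active = inhibition of yeast growth at or above a set limit in either of two repeat tests at 20 µM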;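 also: tim10-1 mutant grown at permissive 25 °C to find synthetic lethal compounds; 0% = DMSO yeast wells and 100% = medium wells without yeast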
# Starred values were filed as active, the others as inactive; x = no result shown. Most compounds without a hit are left out; they make up all but 4% or so of the library.
SMILES,TIM10 inh,tim23-1 inh,tim10-1 inh,NALP1 yeast inh,NLRP3 yeast inh,tim10-1 conf
COc1ccc2cc3cc(C(=O)N4CC(C)CC(C)C4)oc3nc2c1 (centres undefined),30,46,56*,2,17,21
Cc1cccc(C)c1OCC(O)CN1CCN(c2ccccn2)CC1 (centres undefined),-13,2,-4,-4,20,x
CCOC(=O)C(=O)NNc1ccc(C)cc1,8,4,10,23,28,x
Cc1ccc(OCC(=O)O/N=C(\N)c2ccccn2)cc1,23,15,-13,-2,45,x
Cc1cc(OC(F)F)ccc1NC(=S)NCCc1ccccc1,28,33,48*,6,33,16
CCCNC(=S)Nc1cccc(C(F)(F)F)c1,21,31,7,14,4,x
COCCCNC(=O)CCCCCNS(=O)(=O)c1ccc(Br)cc1,10,2,0,19,10,x
c1ccc(Nc2nc(-c3ccccn3)cs2)cc1,34,33,46*,x,35,23
O=C(Cn1nnc(-c2ccccc2F)n1)Nc1ccc(S(=O)(=O)NC2CCCC2)cc1,-4,1,-4,-23,4,x
COc1ccc(NC(=O)Nc2cccc3ccccc23)cc1S(N)(=O)=O,4,7,-6,12,18,x
CC(C)c1ccc(Nc2c([N+](=O)[O-])c(=O)n(C)c3ccccc23)cc1,7,15,51*,-23,30,52*
Nc1ccc(OCc2ccccc2)cc1,11,5,-1,-51,5,x
COC(=O)Nc1ccc(S(=O)(=O)N2CCCC(C(=O)N3CC(C)OC(C)C3)C2)cc1 (centres undefined),11,-5,11,3,-2,x
C=C(C)CNC(=S)N/N=C1\CCCCc2ccccc21,35,40,55*,8,30,41*
COc1ccc(-c2oc3ncnc(NCCN4CCOCC4)c3c2-c2ccc(OC)cc2)cc1,38,39,48*,-2,12,29*
CCc1c(C)[nH]n(-c2nc(-c3ccccc3)cs2)c1=O,18,33,50*,-10,-20,31*
CN(C)CCCN1c2ccccc2Sc2ccc(C(F)(F)F)cc21,29,21,44*,31,37,31
O=[N+]([O-])c1ccc(Cl)c(C2Nc3cccc4cccc(c34)N2)c1,22,-14,22,13,14,x
O=C(Nc1cccnc1Cl)C1CCCN(c2ncnc3c2nc2n3CCCCC2)C1 (centres undefined),4,14,14,-12,20,x
CC1=NN(C(N)=S)C(=O)C1N=Nc1c(C)cc(C)cc1C (centres undefined),37,7,45*,1,33,26
Cc1cccc(NC(=S)Nc2cccc3ccccc23)c1,32,34,45*,3,18,29
N=C1C(c2nc3ccccc3c(=O)[nH]2)=C(O)CN1CCc1ccccc1,12,9,41*,20,-4,-14
Cc1cccc(N2CCN(S(=O)(=O)c3ccc4c(c3)OCCO4)CC2)c1C,12,37,46*,-1,14,32*
Cc1cccc(C(=O)OCC(=O)NCc2cccs2)c1,8,27,20,-2,32,x
O=C(Oc1ccccc1O)c1cccc2ccccc12,21,43,47*,-10,39,34*
SMILES,TIM10 inh,tim23-1 inh,tim10-1 inh,NALP1 yeast inh,NLRP3 yeast inh,tim10-1 conf
Nc1ccc2oc(-c3cccc(Br)c3)nc2c1,37,37,60*,14,-15,50*
O=C(CN1C(=O)/C(=C/c2ccccc2)SC1=S)N1CCN(CCc2ccccn2)CC1,18,40,42*,3,5,30
Cc1ccccc1-c1nc(SCc2ccccn2)c2c(=O)n(C)c(=O)n(C)c2n1,-18,-28,-6,-9,12,x
c1ccc(CNc2nc(NCc3ccccc3)c3ccccc3n2)cc1,-37,-67,62*,18,30,-89
COc1cc(/C=C2\C(=N)N3N=C(S(=O)(=O)CC(C)C)SC3=NC2=O)ccc1OC(=O)c1ccco1,14,19,41*,-22,1,5
Cc1ccc(S(=O)(=O)N2CCC3(CC2)OCCN3S(=O)(=O)c2cccs2)cc1,5,38,35,x,12,x
O=c1[nH]c(N/N=C/c2cc3c(cc2[N+](=O)[O-])OCO3)nc2ccccc12,-4,-2,6,1,-5,x
COc1ccc(CN(C(=O)CN2C(=O)C(C)Oc3ccccc32)C2CCCC2)c(OC)c1 (centres undefined),31,44,41*,-4,15,29
COc1cnc(-c2ccccn2)nc1Sc1ccccc1,13,48,41*,17,23,43*
CCOCCc1nnc(NC(=O)CS(=O)(=O)c2ccc(C)cc2)s1,12,3,-12,-4,6,x
CC(/C=C1\SC(=S)N(NC(=O)c2cccc(O)c2)C1=O)=C\c1ccccc1,11,42,51*,6,9,31*
CN1CCN(C(=O)CCN2C(=O)/C(=C\c3ccc(Cl)cc3)SC2=S)CC1,18,31,34,27,15,x
COc1cccc(Nc2nc(C)nc3c2oc2ccccc23)c1,24,34,43*,18,10,29
O=C(CSc1nc2ccccc2c(=O)n1-c1ccc(F)cc1)Nc1ccc2c(c1)CCC2,21,19,41*,30,5,18
COCCCN(Cc1ccco1)C(=O)Cn1ncc2c(=O)oc3ccc(C)cc3c21,17,26,13,x,3,x
O=c1c(Cc2ccc(F)cc2)c(O)ccn1CCc1ccccn1,1,7,2,-11,11,x
COc1cccc(N/C(N)=N/c2nc(C(F)(F)F)cc(=O)[nH]2)c1,-17,-17,12,36,9,x
C/C(=N\Nc1nc(C)cc(-c2ccccc2)n1)c1cccc(N)c1,15,36,20,0,21,x
CCCCCCCCS(=O)c1sc2nc3c(cc2c1N)CCCC3 (centres undefined),28,43,42*,x,3,50*
N#Cc1ccccc1OCC(=O)Nc1cccc(S(=O)(=O)N2CCCC2)c1,10,26,14,x,8,x
O=C(CC1CS(=O)(=O)CC1CC(=O)Oc1ccccc1F)Oc1ccccc1F (centres undefined),15,34,44*,28,4,22
COc1ccc(C(=O)c2sc3nc(-c4ccccc4)ccc3c2N)cc1,5,20,45*,40,14,19
COc1ccc(OCCOC(=O)c2cccs2)cc1,-10,-7,9,15,31,x
COc1ccc(C(=O)Nc2ccccc2C(=O)NCc2cccnc2)cc1OC,8,4,-1,-15,10,x
